The record followed here is PubChem BioAssay (Tox21).

“And” between values parts separate entries of the source, which are not always exact repeats. Equal values may be shown once. Records with an inconclusive call do not appear. More than one record can exist for a structure, and the calls need not agree. The source made the active and inactive calls. Unless noted, calls follow the shape of the dose curve; as a rule, active = well fitted curve in the direction sought with a large enough effect in the repeat runs; inconclusive = weak or mixed curves; inactive = no such curve, though single readings can be large; an effect the other way counts as inactive or inconclusive.

Assay [1] in a line: qHTS assay to test for compound auto fluorescence at 535 nm (green) in HEK293 cells (AID 720680).
Assay [2] can be described thus: qHTS assay to test for compound auto fluorescence at 460 nm (blue) in HEK293 cell free culture (AID 720681). In outline: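 Compounds were added to cell-free DMEM with 10% FBS and fluorescence read directly. The blue channel used 405 nm excitation and 460 nm emission, with triamterene as the reference fluorophore.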
For orientation: Quantitative high-throughput screening tests each substance at several concentrations.

Assay [3] can be described thus: qHTS assay to test for compound auto fluorescence at 535 nm (green) in HEK293 cell free culture (AID 720682). Summed up:
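Measurement is a direct plate read of green fluorescence (485 nm in, 535 nm out) after compound addition to serum-supplemented DMEM lacking cells, with fluorescein used to express intensities.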

Assay [4] can be described thus: qHTS assay to test for compound auto fluorescence at 590 nm (red) in HEK293 cell free culture (AID 720683). Summed up:
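Cell-free wells of DMEM with 10% FBS received compound, and intrinsic fluorescence was read at excitation/emission 540/590 nm. Values expressed as equivalence to Rose Bengal sodium.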

A short description of assay [5]: qHTS assay to test for compound auto fluorescence at 590 nm (red) in HepG2 cell free culture (AID 720684). In outline:
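Compounds are added to culture medium (MEM, 10% FBS) lacking cells, then fluorescence is read at excitation 540 nm, emission 590 nm, with Rose Bengal sodium as the equivalency standard.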

Assay [6] can be described thus: qHTS assay to test for compound auto fluorescence at 535 nm (green) in HepG2 cell free culture (AID 720686).
A short description of assay [7]: qHTS assay for identifying genotoxic compounds that show differential cytotoxicity against isogenic chicken DT40 cell lines with known DNA damage response pathways - wild type cell line (AID 743012). Also: nearly all actives have a fitted effect of over 60% in size. Also: potency is read from the fitted curve at half-maximal effect. In outline: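 Wild type DT40, 300 cells/well, ~0.5 h settle at 37 C/5% CO2; compounds in DMSO added by pintool; 40 h at 37 C/5% CO2; CellTiter-Glo, 30 min RT; luminescence.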

A short description of assay [8]: qHTS assay for identifying genotoxic compounds that show differential cytotoxicity against isogenic chicken DT40 cell lines with known DNA damage response pathways - Rev3 mutant cell line (AID 743014). Also: nearly all actives have a fitted effect of over 55% in size. Also: potency is read from the fitted curve at half-maximal effect.
Assay [9] in a line: qHTS assay for identifying genotoxic compounds that show differential cytotoxicity against isogenic chicken DT40 cell lines with known DNA damage response pathways - Rad54/Ku70 mutant cell line (AID 743015). Also: nearly all actives have a fitted effect of over 60% in size. Also: potency is read from the fitted curve at half-maximal effect.
Assay [10] is described as follows: qHTS assay to identify small molecule antagonists of the androgen receptor (AR) signaling pathway - cell viability counter screen (AID 743033; also: nearly all actives have a fitted effect of over 45% in size; also: potency is read from the fitted curve at half-maximal effect).
The nature of assay [11]: qHTS assay to test for compound auto fluorescence at 460 nm (blue) in HepG2 cells (AID 720687). In outline:
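HepG2 cells in MEM with 10% FBS, attached overnight at 37 C, were exposed to compound or DMSO for 1 hr at 37 C, 5% CO2. Blue fluorescence was read at 405/460 nm, with triamterene as reference fluorophore.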

The target of assay [12] is Glucocorticoid receptor (Homo sapiens) (UniProt P04150). The experiment in a line: qHTS assay to identify small molecule agonists of the glucocorticoid receptor (GR) signaling pathway (AID 720691; active = well fitted activation curve with a large enough effect in the signal ratio in the repeat runs, not every such curve was filed as active; the % refers to the signal ratio). In outline: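 Fluorescence intensity from LiveBLAzer B/G FRET substrate (2 h, room temperature) reports beta-lactamase expression driven by the glucocorticoid response element in GR-bla HeLa cells after 18 h compound exposure at 37 C.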

For assay [13] the target is unchanged. The experiment in a line: qHTS assay to identify small molecule antagonists of the glucocorticoid receptor (GR) signaling pathway (AID 720692; active = well fitted inhibition curve with a large enough effect in the signal ratio in the repeat runs, not every such curve was filed as active; the % refers to the signal ratio; also: potency is read from the fitted curve at half-maximal effect). Summed up: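 HeLa GR-bla cells; cmpd + dex 5 nM final, 18 h 37 C; LiveBLAzer B/G FRET substrate 2 h RT; fluorescence intensity read. Antagonist mode, qHTS.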
In assay [14] the target is Androgen receptor (Homo sapiens) (UniProt P10275). The assay is described as follows: qHTS assay to identify small molecule antagonists of the androgen receptor (AR) signaling pathway (AID 743035; active = well fitted inhibition curve with a large enough effect in the signal ratio in the repeat runs, not every such curve was filed as active; the % refers to the signal ratio; also: potency is read from the fitted curve at half-maximal effect). In outline: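 Fluorescence from a beta-lactamase FRET substrate (LiveBLAzer B/G, 2 h, room temperature) measured inhibition of R1881-stimulated signaling in GeneBLAzer AR-UAS-bla HEK293 cells exposed to compound for 16 h at 37C.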

Assay [15] shares this target. The experiment in a line: qHTS assay to identify small molecule agonists of the androgen receptor (AR) signaling pathway using the MDA cell line (AID 743040; also: nearly all actives have a fitted effect of over 20% in size). In outline:
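Human breast carcinoma MDA-kb2 reporter cells (MMTV-luc, AR/GR elements) were treated for 16 h at 37C in 0% CO2 following a 5 h settling period. Signal was quantified by ONE-Glo luminescence.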

Assay [16] can be described thus: qHTS assay to identify small molecule antagonists of the androgen receptor (AR) signaling pathway using the MDA cell line - cell viability counter screen (AID 743041; also: nearly all actives have a fitted effect of over 45% in size). In outline: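 Same-well cytotoxicity was assessed by CellTiter-Fluor in MDA-kb2 AR-luc cells after 16 h of compound treatment under R1881 agonism.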
In assay [17] the target is Androgen receptor (Homo sapiens) (UniProt P10275). The experiment in a line: qHTS assay to identify small molecule antagonists of the androgen receptor (AR) signaling pathway using the MDA cell line (AID 743042; also: nearly all actives have a fitted effect of over 55% in size; also: potency is read from the fitted curve at half-maximal effect). Summed up: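 MDA-kb2 breast carcinoma cells carrying MMTV-luciferase (AR/GR responsive) were co-treated with compounds and the agonist R1881 for 16 h at 37C. Inhibition read as ONE-Glo luminescence; CellTiter-Fluor fluorescence measured in parallel for cytotoxicity.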

A short description of assay [18]: qHTS assay to identify small molecule antagonists of the glucocorticoid receptor (GR) signaling pathway - cell viability counter screen (AID 720693). Also: nearly all actives have a fitted effect of over 55% in size. Also: potency is read from the fitted curve at half-maximal effect.
Assay [19] has as its target Androgen receptor (Homo sapiens) (UniProt P10275). The experiment in a line: qHTS assay to identify small molecule agonists of the androgen receptor (AR) signaling pathway (AID 743036; active = well fitted activation curve with a large enough effect in the signal ratio in the repeat runs, with a control signal flat, not every such curve was filed as active; the % refers to the signal ratio). In outline: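 Beta-lactamase under UAS control, stably integrated in HEK293 GripTite cells, reports receptor activation. After 16 h compound treatment, cells received FRET substrate for 2 h at room temperature before fluorescence reading.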

Sequence of Glucocorticoid receptor (Homo sapiens) (P04150 whole entry, looked up): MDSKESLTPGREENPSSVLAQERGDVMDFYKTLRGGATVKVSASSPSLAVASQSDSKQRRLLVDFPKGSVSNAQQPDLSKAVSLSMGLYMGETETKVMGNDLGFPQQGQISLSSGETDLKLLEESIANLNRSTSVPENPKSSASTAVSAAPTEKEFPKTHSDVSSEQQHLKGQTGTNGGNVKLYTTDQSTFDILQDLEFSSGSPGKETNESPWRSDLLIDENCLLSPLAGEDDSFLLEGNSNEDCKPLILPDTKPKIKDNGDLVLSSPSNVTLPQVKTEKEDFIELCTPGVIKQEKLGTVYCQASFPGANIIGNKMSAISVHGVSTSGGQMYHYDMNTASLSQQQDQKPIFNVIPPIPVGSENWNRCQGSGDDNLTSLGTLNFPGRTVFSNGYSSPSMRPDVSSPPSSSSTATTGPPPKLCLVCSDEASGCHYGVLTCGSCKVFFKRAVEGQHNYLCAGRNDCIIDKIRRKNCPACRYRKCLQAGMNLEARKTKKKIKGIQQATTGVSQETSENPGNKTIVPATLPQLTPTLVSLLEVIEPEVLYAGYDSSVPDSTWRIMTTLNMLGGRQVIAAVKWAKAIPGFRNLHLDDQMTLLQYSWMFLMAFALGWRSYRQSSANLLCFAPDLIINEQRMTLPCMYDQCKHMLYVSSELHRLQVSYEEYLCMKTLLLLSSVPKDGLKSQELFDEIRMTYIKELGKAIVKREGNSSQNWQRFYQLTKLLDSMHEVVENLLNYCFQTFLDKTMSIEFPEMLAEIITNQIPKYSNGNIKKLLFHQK
Sequence of Androgen receptor (Homo sapiens) (P10275 whole entry, looked up): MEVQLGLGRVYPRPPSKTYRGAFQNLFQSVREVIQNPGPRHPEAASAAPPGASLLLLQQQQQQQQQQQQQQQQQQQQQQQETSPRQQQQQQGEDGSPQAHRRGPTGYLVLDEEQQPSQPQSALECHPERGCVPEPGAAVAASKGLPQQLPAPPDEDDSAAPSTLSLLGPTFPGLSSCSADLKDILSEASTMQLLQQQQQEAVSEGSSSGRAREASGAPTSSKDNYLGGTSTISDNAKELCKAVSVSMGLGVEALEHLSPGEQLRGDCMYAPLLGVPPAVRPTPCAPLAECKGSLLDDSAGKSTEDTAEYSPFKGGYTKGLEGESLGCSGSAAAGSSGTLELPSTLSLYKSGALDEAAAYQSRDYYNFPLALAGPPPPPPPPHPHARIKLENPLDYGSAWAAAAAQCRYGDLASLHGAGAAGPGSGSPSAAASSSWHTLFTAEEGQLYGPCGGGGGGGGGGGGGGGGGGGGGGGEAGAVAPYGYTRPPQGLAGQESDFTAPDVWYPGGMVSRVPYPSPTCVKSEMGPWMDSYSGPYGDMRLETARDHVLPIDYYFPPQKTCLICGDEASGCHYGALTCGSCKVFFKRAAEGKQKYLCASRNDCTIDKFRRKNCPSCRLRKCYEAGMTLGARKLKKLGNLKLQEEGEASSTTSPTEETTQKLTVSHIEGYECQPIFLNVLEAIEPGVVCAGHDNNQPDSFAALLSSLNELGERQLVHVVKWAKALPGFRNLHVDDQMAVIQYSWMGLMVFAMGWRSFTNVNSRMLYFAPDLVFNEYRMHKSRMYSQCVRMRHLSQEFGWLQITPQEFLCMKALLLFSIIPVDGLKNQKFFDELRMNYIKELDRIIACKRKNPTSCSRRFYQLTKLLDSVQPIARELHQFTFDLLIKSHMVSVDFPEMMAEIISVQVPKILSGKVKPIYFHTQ

As to `COC(=O)c1ccccc1`, the Potency result in assay [1], in assay [3], in assay [4], in assay [5], in assay [6] and in [7] was “inactive” each time. For the same molecule, the Potency result in assay [8], in assay [9] and in assay [10] was “inactive” throughout. Besides, in assay [2], the molecule was called inactive.

Regarding `c1ccc2cc(Nc3ccc(Nc4ccc5ccccc5c4)cc3)ccc2c1`, the Potency entry in assay [1], in assay [3], in assay [4], in assay [5], in assay [6] and in assay [12] was “inactive” in each case. The Potency result in assay [13], in [7], in [8], in assay [9], in assay [10] and in assay [14] was “inactive” in each case. In addition, the Potency entry in assay [15], in [16] and in assay [17] was “inactive” each time. The outcome in assay [2] and in assay [11] was inactive.

Turning to `CC(C)OC=O`, the Potency entry in assay [1], in assay [3], in assay [4], in [5], in [6] and in [12] was “inactive” throughout. The Potency result in assay [13], in [7], in assay [9], in assay [10] and in assay [16] was “inactive” in each case. Moreover, the molecule was called inactive in assay [2] and in [11]. In assay [8], the Potency is 72.9 µM (active) and inactive.

In the case of `CCC(C)(O)CCCC(C)C` (configuration not stated), the Potency entry in assay [1], in assay [3], in assay [4], in assay [5], in assay [6] and in assay [12] was “inactive” throughout. The Potency entry in [13], in assay [18], in assay [7], in assay [8], in assay [9] and in [10] was “inactive” each time. In addition, the Potency entry in assay [16] is “inactive”. The call in [2] and in [11] was inactive.

Turning to `COC(=O)Nc1nc2ccc(S(=O)c3ccccc3)cc2[nH]1` (configuration not stated), the Potency result in assay [1], in assay [3], in assay [4], in [5], in [6] and in assay [12] was “inactive” throughout. Further, the Potency result in assay [13], in [18], in assay [10] and in assay [16] was “inactive” throughout. Also, in assay [2], the result was inactive. The Potency is 9.44 µM (active) and 6.85 µM (active) in [7]; 11.9 µM (active) and 6.11 µM (active) in assay [8]; 13.3 µM (active) and 8.63 µM (active) in [9].

As for `C[C@]12CCC(=O)C=C1CC[C@@H]1[C@@H]2C(=O)C[C@@]2(C)[C@H]1CC[C@]2(O)C(=O)CO`, the Potency entry in [1], in assay [3], in assay [4], in assay [5], in assay [6] and in [18] was “inactive” throughout. Also, the Potency result in assay [10] and in [16] was “inactive” in each case. Moreover, the molecule was called inactive in [2] and in assay [11]. The Potency in assay [13] is 9.52 µM (active) and 6.92 µM (active); in assay [7], “inactive and 61.1 µM (active)”; in assay [8] it was “inactive and 61.1 µM (active)”; in assay [9] it was “inactive and 68.6 µM (active)”.

In the case of `CCC(C)CO` (configuration not stated), the Potency entry in assay [1], in assay [3], in assay [4], in assay [5], in assay [6] and in assay [12] was “inactive” throughout. Besides, the Potency result in assay [13], in assay [7], in [8], in assay [9], in assay [10] and in assay [16] was “inactive” in each case. Moreover, the molecule was classed as inactive in [2] and in assay [11].

Take `O=CCc1ccccc1`: the Potency result in [1], in assay [3], in assay [4], in assay [5], in assay [6] and in assay [12] was “inactive” in each case. Also, the Potency result in [13], in assay [18], in [7], in assay [8], in assay [10] and in [16] was “inactive” throughout. The result in [2] and in assay [11] was inactive. Also, the Potency result in assay [9] is “inactive and 54.5 µM (active)”.

Take `CC(C)=CCCC(C)CCO` (configuration not stated): the Potency result in [1], in assay [3], in assay [4], in assay [5], in [6] and in [10] was “inactive” throughout. Moreover, the Potency entry in [16] is “inactive”. In addition, the outcome in assay [2] and in assay [11] was inactive. Also, the Potency in assay [7] is 61.1 µM (active); in [8], “inactive and 30.6 µM (active)”; in [9], “inactive and 27.3 µM (active)”.

Turning to `O=S(=O)(O)c1ccc(O)cc1`, the Potency entry in [1], in assay [3], in assay [4], in [5], in [6] and in assay [12] was “inactive” in each case. The Potency result in [13], in [7], in assay [8], in assay [9] and in assay [10] was “inactive” each time. The result in assay [2] and in [11] was inactive.

As to `CC(C)OC(=O)C(C)(C)Oc1ccc(C(=O)c2ccc(Cl)cc2)cc1`, the Potency entry in [1], in assay [3], in assay [4], in [5], in assay [6] and in [12] was “inactive” throughout. Further, the Potency result in assay [13], in [18], in assay [14] and in assay [15] was “inactive” throughout. The molecule was called inactive in assay [2], in [11] and in assay [19]. Further, the Potency in [7] is 29.8 µM (active) and 12.2 µM (active); in assay [8], 24.3 µM (active); in assay [9], 15.4 µM (active); in [10], “inactive and 43.6 µM (active)”; in [17] it was “inactive and 48.6 µM (active)”.

Turning to `O=C(Nc1ccc(Cl)cc1)Nc1ccc(Cl)c(Cl)c1`, the Potency entry in assay [1], in assay [3], in [4], in assay [5], in [6] and in [15] was “inactive” in each case. Also, the call in assay [2] was inactive. For the same molecule, the Potency in [18] is 4.77 µM (active) and 7.73 µM (active) and 6.92 µM (active); in [7] it was 3.35 µM (active) and 6.08 µM (active) and 2.73 µM (active); in assay [8] it was 2.66 µM (active) and 4.31 µM (active) and 2.17 µM (active); in assay [9] it was 2.66 µM (active) and 5.42 µM (active) and 2.17 µM (active); in assay [10], 3.38 µM (active) and 1.94 µM (active) and 3.89 µM (active); in [14], 6.01 µM (active) and 4.36 µM (active). In addition, in assay [17], the Potency is 43.1 µM (active) and 13.7 µM (active).

`Cc1c(C(N)=O)cc([N+](=O)[O-])cc1[N+](=O)[O-]`: the Potency entry in assay [1], in assay [3], in [4], in assay [5], in [6] and in assay [12] was “inactive” each time. In addition, the Potency result in assay [13], in assay [7], in assay [8], in [9], in [10] and in assay [16] was “inactive” each time. Also, the molecule was called inactive in assay [2] and in assay [11].

For `NNc1ccc(C(=O)O)cc1`, the Potency entry in [1], in [3], in assay [4], in [5], in assay [6] and in assay [18] was “inactive” each time. The Potency result in assay [7], in assay [8], in assay [9], in [10] and in assay [16] was “inactive” in each case. For the same molecule, the molecule was classed as inactive in assay [2] and in assay [11].
